The whole screen tested about 69,000 compounds, of which about 8,600 (12%) showed an effect of 50% or more. Only a selection was taken, and strong results are over-represented in it overall.

In the assay the test system is Plasmodium berghei. Kind of assay: Screen against P. berghei liver stage (PbLuc), transformed with Luciferase, at 10uM. It is filed as functional, HepG2. The following applies: tested at 10 uM.
In the case of `O=C(Nc1ccccc1)[C@H]1C[C@H]2CN(C(=O)Nc3ccccc3)C[C@@H]1O2`, the INHIBITION is 7.31%.
Under `CCc1nc(N2CCN(c3ncccn3)CC2)c2cnn(C)c2n1` stands -3.55%; under `Cc1ccnc(NCCCN2CCc3ccccc32)n1`, 3.58%.
Next, `Cn1cc(-c2cnc(-c3ccnn3C)nc2)cc1C(=O)N1CCCC1`: -4.26%; `CC(C)COc1cncc(NC(CO)c2ccco2)n1` (stereo not given): 45.6%.
For `CC(c1ccccc1)N(C)C(=O)CN1CCCc2cc(F)cc(F)c21` (stereo not given), the INHIBITION worked out at 76.1%.
Under `C1=C(CNC2CCc3ncnn3C2)COc2ccccc21` (stereo not given) stands 61.6%; under `CNC(=O)COC1COC2(CCN(c3cnccn3)CC2)C1` (stereo not given), 36.4%.
Under `CS(=O)(=O)N1CCC(c2cncc(Cl)n2)CC1` stands -1.16%; under `CCC1=NC(SCC(=O)c2ccccc2)c2cc(CC)sc2N1` (stereo not given), 79.7%; under `CN(C)CCN1CCO[C@H]2CN(Cc3cnn(C)c3)C[C@H]21`, -57.1%.
Next, `CS(=O)(=O)Cc1ccc(C(=O)NC2CCc3nccn3C2)o1` (stereo not given): -16.38%.
On to `COC(=O)N1CCC(c2nnc(Cn3ccnc3)n2C)CC1`, for which the INHIBITION is given as 1.48%.
Next, `COc1cccc(-c2n[nH]cc2-c2nc(CC3CCN(C)CC3)no2)c1`: 59.7%; `CNS(=O)(=O)c1cccc(CNc2cc(C(F)(F)F)ccn2)c1`: 45.4%; `CC(C)Cn1cncc1-c1nc2c([nH]1)CCCNC2=O`: -21.8%.
In the case of `Cc1nccn1-c1ccc(CN2CC3C[C@@H](O)CN3C[C@@H]2C)cc1` (stereo not given in full), the INHIBITION was determined as -44.8%.
Under `O=C1CO[C@H]2CN(Cc3cccc4[nH]ccc34)C[C@@H]2N1C1CCOCC1` stands 26.8%.
Under `O=C(NC1CCCC1)c1cnn2c(-c3ccco3)ccnc12` stands -16.4%; under `CC1CCC(NC(=O)c2nn(C)cc2Br)CC1` (stereo not given), 65.2%.
Next, `Cn1c(C(=O)N2CCC(C(N)=O)C2)c(Cl)c2ccccc21` (stereo not given): -20.5%.
Consider `O=C(c1ccco1)N1CCc2c(COCC3CC3)cncc2C1`, for which the INHIBITION turned out to be -3.88%.
Under `COc1cc(N2C[C@H]3CCC[C@@H](CN(C)C4CC4)[C@H]3C2)ncn1` stands 20.6%; under `COCc1cc(O)nc(C2CCCN(Cc3cccc(Cl)c3Cl)C2)n1` (stereo not given), 17.4%; under `Cn1cc(Br)c(C(=O)NCCCn2cc(Br)cn2)n1`, -16.3%.
Under `Cc1nn(C)c(N(C)C)c1CNCCC(=O)NC1CCCCC1` stands 49.8%.
Under `COCC(O)CN(C)C(=O)NCc1ccc(-c2ccn[nH]2)cc1` (stereo not given) stands 51.7%; under `CC1c2ccc(F)cc2CCN1C(=O)c1[nH]c(=O)[nH]c(=O)c1N` (stereo not given), 23.6%.
For the compound `Cn1cc(N2CC3(CCN(Cc4cccs4)CC3)OCC2=O)cn1`, the INHIBITION was determined as -34.9%.
Under `CCN(CC)C(=O)CNC(=O)N1CCC(c2ccc(OC)cc2)C1` (stereo not given) stands 21.7%.
Under `CCN(CCn1c(=O)oc2ccccc21)CC1CCOCC1` stands 64.9%; under `CC(CN1CCOCC1)NC(=O)c1cc(Cl)c2c(c1)OCO2` (stereo not given), 29.8%; under `CN(C)C(=O)C1(Oc2ccc(Cl)cc2)CCNCC1`, 1.79%.
Next, `CCN(CC(=O)NC(C)C)S(=O)(=O)N1CCCC(C)C1` (stereo not given): -13.4%.
In the case of `O=C(NCCCNC(=O)c1cccc(O)c1)NCc1ccccc1F`, the INHIBITION is reported as -1.58%.
Next, `COCC(=O)N1CCCC(COc2ccccc2C)C1` (stereo not given): -4.37%.
Next, `COCC(=O)N1CCC(c2cc(-c3ccc(OC)cc3)n[nH]2)C1` (stereo not given): -50.3%.
Under `CN(C)S(=O)(=O)N1C[C@@H]2C[C@H](C(=O)Nc3ccccc3)[C@H](C1)O2` stands -22.5%.
On to `CCc1nc(C)c(CNC(=O)CCCN2CCCCC2)s1`, for which the INHIBITION amounted to 9.87%.
Under `FC(F)(F)CCc1ccnc(N2CCN(Cc3ccncc3)CC2)n1` stands -0.178%.
Next, `CNS(=O)(=O)c1cccc(C(C)NCc2cccc(OC)c2)c1` (stereo not given): 20.1%.
Next, `COCC1CN(C(=O)CS(C)(=O)=O)Cc2ncn(CC3CC3)c21` (stereo not given): 50%; `CCN(CC)S(=O)(=O)c1cc(Br)ccc1OC`: -32.9%; `O=C(CCN1C[C@@H]2CC[C@H]1CN(c1ncccn1)C2)NCc1ccco1`: 6.67%.
Regarding `CCC(C)N1CCC2(CC1)CN(c1cncnc1)C(=O)CO2` (stereo not given), the INHIBITION stood at 3.25%.
Turning to `O=S1(=O)COCCN1Cc1ccc(Cl)c(Cl)c1`, the INHIBITION was -12.5%.
Next, `O=C(O)CNc1cc(-c2cc(C3CC3)ncn2)c2cc[nH]c2n1`: 19.5%; `CNc1nc(C(=O)N2CCC3(CCCN(CC4CC4)C3=O)C2)cs1` (stereo not given): 21.2%.
Under `CC1(c2cc[nH]n2)CCN(C(=O)c2ccc(Cl)cc2)CC1` stands -2.09%.
Under `CS(=O)(=O)c1ccc(CN2CCCC3(C2)C(=O)Nc2ccccc23)cc1` (stereo not given) stands 69%; under `CN(C)c1ncc2c(n1)N(C)CCN(CC1CC1)C2=O`, 21.9%; under `O=C1NCC(C(=O)Nc2ccc(=O)n(Cc3ccccc3Cl)c2)N1` (stereo not given), 26.8%.
Turning to `N#Cc1cccc(OCCN2CCCC2C(=O)Nc2nccs2)c1` (stereo not given), the INHIBITION is 44%.
Under `CCc1noc(C(C)N(C)CC(=O)Nc2ccc(C)cc2)n1` (stereo not given) stands 27.6%; under `Cn1cc(CN2CCCN(C(=O)c3sccc3C#N)CC2)cn1`, -5.25%.
Under `CC(C)Oc1ncccc1CNC(=O)c1cc(C2CC2)on1` stands 11.9%.
Under `CN(Cc1cnn(C)c1)C(=O)CN1CCCC(Cn2cncn2)C1` (stereo not given) stands 7.67%; under `Cc1n[nH]c(C)c1C1CCCN1C(=O)NCC(=O)NC(C)(C)C` (stereo not given), 43.3%; under `COCC(=O)N1CCCC(c2cccc(-n3ccnc3)n2)C1` (stereo not given), 36.7%.
On to `Cn1nccc1-c1nc2c(cc1C(=O)O)CCN(CC1CC1)CC2`, for which the INHIBITION is -10.3%.
Under `CC(=O)N1CC[C@@]2(C(=O)Nc3ccccc3)CCN(S(C)(=O)=O)CC[C@@H]12` stands 41.2%; under `Cc1cccc(CN2CCC3(CC2)CN(c2cnn(C)c2)C(=O)CO3)n1`, 68.3%; under `CCOc1ncccc1CNC(=O)N1CCCC1c1ccsc1` (stereo not given), 40.9%.
Under `c1cncc(OCCNC2Cc3ccccc3C2)c1` stands 39.7%; under `Cc1nc(CNC(=O)N(CCCO)C2CCc3ccccc32)oc1C` (stereo not given), 21.6%.
Turning to `CCC(=O)NCCNC(=O)c1nn(C)c(C)c1Cl`, the INHIBITION is recorded as -23%.
Under `O=C(Cc1cccnc1)N1CCCC2(CCN(CC3CCOCC3)C2)C1` (stereo not given) stands 18.5%; under `Cc1nn(C)c(C)c1C(=O)NCc1ccnc(OCC(F)(F)F)c1`, 13.765%; under `CCC(C)(NCC(=O)NC(C)C)c1nc(C)cs1` (stereo not given), 76.7%.
Next, `CN(Cc1ccncc1)C(=O)NC1CCCN(c2ncccn2)C1` (stereo not given): 36.1%; `CC(Oc1cc(Cl)cc(Cl)c1)C(=O)NCCS(N)(=O)=O` (stereo not given): 34.7%; `O=c1cc(C2CCNCC2)nc(CCCc2ccccc2)[nH]1`: 22.7%.
For `Cn1ccnc1CN1CCO[C@H]2C(CNC(=O)c3ccco3)CC[C@@H]21` (stereo not given in full), the INHIBITION is 16.9%.
Take `Cc1noc(NC(=O)CCNC(=O)c2ccc(Br)cc2)n1`: the INHIBITION amounted to 14.1%.
On to `O=C(c1ccc(N2CCCC2)nn1)N1CCCC(n2ccnc2)C1` (stereo not given), for which the INHIBITION is recorded as 29.2%.
Under `CCCN1CCC(NC(=O)NCCc2nc(CC)c(C)s2)CC1` stands 26.8%; under `CSCC(CCO)NC(=O)Nc1cccc(Br)c1C` (stereo not given), 36.8%.
Under `COCCN1CCCC1c1cccc2c1OCCO2` (stereo not given) stands 59.4%; under `OC1(CNC2CCN(c3ccccn3)CC2)CCc2ccccc21` (stereo not given), 7.31%.
Under `CC(C)n1cc(CN2CCCN(C(=O)C(C)n3cncn3)CC2)cn1` (stereo not given) stands 26.4%.
For the compound `COc1nccnc1N1CCC(C(=O)O)(n2ccc(C(C)(C)C)n2)CC1`, the INHIBITION was 53.8%.
For the compound `N#Cc1cccc(CNCCNC(=O)Cc2cccc(F)c2)c1`, the INHIBITION stood at 29.2%.
For `Cc1ccc(-c2cc(C(=O)NC(C)C(=O)N3CCCCC3)on2)cc1` (stereo not given), the INHIBITION came out at -40.3%.
Under `CCn1cc(NC(=O)CN2CCC(Oc3ccc(F)cc3)CC2)c(C)n1` stands 58%.
Next, `CCCc1nc(C)cc(N2CCNC(C(=O)Nc3ccc(C)nc3)C2)n1` (stereo not given): 46.1%; `Cc1cc(CN2C[C@@H]3CCCO[C@@H]3[C@H](NS(C)(=O)=O)C2)no1`: -13%.
Under `Fc1ccc(C2CCCCN2Cc2cc(-c3ccccn3)no2)cc1` (stereo not given) stands 51.8%; under `COc1ccc(C(C)N2CCC(CNC(C)=O)CC2)cc1Cl` (stereo not given), 70.3%.
With `CC(=O)N1CC[C@H]2OCC[C@@]2(C(=O)NCCc2ccccn2)C1`, the INHIBITION is 3.81%.
Under `CCN1CCCC(CN(C)c2nccc(-c3ccc(C)nc3C)n2)C1` (stereo not given) stands 76.7%; under `Cc1noc(C)c1C(=O)N1Cc2ncn(C)c2C(COCC(C)C)C1` (stereo not given), 36.7%.
Under `O=C(NCc1cccc(-n2cncn2)c1)NCC(C1CC1)C1CC1` stands 50.2%.
Under `Cc1ccc(-c2cc(CNC(=O)N3CCC(N(C)C)CC3)on2)cc1` stands 17.4%.
With `Cc1nn(C)c2c(=O)n(C(C)C)c(NCCc3ccccc3)nc12`, the INHIBITION amounted to 87.2%.
Under `CCS(=O)(=O)CC(=O)NC(C)c1ccc(F)cc1F` (stereo not given) stands 47.5%; under `CCNC(=O)CNS(=O)(=O)c1cc(Br)ccc1F`, 53.6%.
Under `COCC(=O)N1CCC(c2cc3n(n2)[C@@H](C(F)(F)F)C[C@@H](C)N3)CC1` stands 49.6%; under `CNC(=O)CNC(=O)c1ccc(-c2scnc2C)nc1`, -89.4%; under `Cc1cnn(CC2CCCCN2C(=O)Cn2nc(C)c(Cl)c2C)c1` (stereo not given), 13.8%.
Under `Cc1nc(C2CCCN(C(=O)COCc3ccccc3)C2)no1` (stereo not given) stands 21.5%; under `CCn1nc(CNC(=O)C2CC(=O)N(C3CCCC3)C2)c2ccccc21` (stereo not given), 30.1%.
On to `CCn1cc(CCC(=O)NCc2csc(C3CC3)n2)c(C)n1`, for which the INHIBITION is 22.9%.
Under `CN(CCc1ccncc1)C(=O)C1CSCN1C(=O)CC(C)(C)C` (stereo not given) stands -23.8%; under `CCCn1cc(NC(=O)c2ccncc2)ccc1=O`, 50.8%; under `O=C(CN1CCN(C(=O)c2sccc2C2CC2)CC1)NC1CC1`, 31.8%.
Regarding `CC(C)C[C@H](N)COc1cccc(F)c1Oc1ccccc1`, the INHIBITION was found to be 48%.
Under `CCO[C@H]1CO[C@@]2(CCCN(Cc3nc(C)cs3)C2)C1` stands 11.8%; under `COCC(=O)N1C[C@H]2CNC[C@@]2(C(=O)NCc2cc(C)n[nH]2)C1`, 59.5%; under `Cc1ncc(CC(=O)N2CCC3(CCC(=O)N(C4CC4)C3)CC2)c(=O)[nH]1`, 50.8%.
Under `COc1ccccc1C(=O)N1CCN(C(=O)CCn2ccnc2)CC1` stands -27.4%.
